From PubChem BioAssay (Tox21)
Values joined by “and” are separate entries in the source; they are usually repeats but may differ in a detail not shown here. Equal values may be shown once. Records with an inconclusive call do not appear. The source holds several records for some structures; these can differ, active in one and inactive in another. Active and inactive are the calls of the source. Unless noted, calls come from the whole dose curve; as a rule, active = well fitted curve in the direction sought with a large enough effect in the repeat runs; inconclusive = weak or mixed curves; inactive = no such curve, though single readings can be large; an effect the other way counts as inactive or inconclusive.

Key:
[1] = qHTS assay to identify small molecule agonists of the hypoxia (HIF-1) signaling pathway - cell viability counter screen (AID 1224844; calls by dose curve; note: nearly all actives have a fitted effect of over 50% in size)
Summary of the method: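 Viability counter screen: HRE-bla ME-180 cells plated 5 hrs before compound addition, treated 17 hrs at 37C and 5% CO2, then CellTiter-Glo added after the FRET reporter read; luminescence after 30 min.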

[2] = qHTS assay to identify small molecule agonists of H2AX (AID 1224845; active = well fitted activation curve with a large enough effect in the signal ratio in the repeat runs, not every such curve was filed as active; the % refers to the signal ratio; note: potency is the fitted concentration of half-maximal effect)
Summary of the method: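 Phospho-H2AX Ser139 measured by HTRF (ex 320 nm; em 665 and 620 nm) after 24 hr antibody incubation. Compounds, 15 concentrations, 0.76% DMSO, were applied to CHO-K1 cells for 3hr at 37C before lysis.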

[3] = qHTS assay to identify small molecule agonists of the hypoxia (HIF-1) signaling pathway (AID 1224846; active = well fitted activation curve with a large enough effect in the signal ratio in the repeat runs, not every such curve was filed as active; the % refers to the signal ratio)
Summary of the method: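 Agonist mode reporter screen. ME-180 cells stably expressing bla under HRE control received test compounds in DMSO for 17 hrs (37C, 5% CO2), and beta-lactamase activity was then detected with the CCF4-AM FRET substrate.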

[4] = qHTS assay to identify small molecule agonists of H2AX - cell viability counter screen (AID 1224847; calls by dose curve;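 note: wild-type CHO-K1 cells; top concentration of the series differs between compounds; nearly all actives have a fitted effect of over 30% in size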)
Summary of the method: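 CHO-K1 cells plated overnight at 37C, then exposed 3 h at 37C to compounds at 15 concentrations (0.76% DMSO final). Viability by CellTiter-Glo luminescence after 30 min at room temperature.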

[5] = qHTS assay to identify small molecule antagonists of the estrogen related receptor (ERR) signaling pathway from Tox21 library (AID 1224848); note: nearly all actives have a fitted effect of over 50% in size; note: potency is the fitted concentration of half-maximal effect
Summary of the method: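 Luciferase luminescence (ONE-Glo, 30 min room temperature) was the read-out. Cells of the NTP-supplied ERR line, 2,000 per well, were given 6 h at 37 C before compound addition in DMSO and 18 h exposure at 37 C.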

[6] = qHTS assay to identify small molecule agonists of the estrogen related receptor (ERR) signaling pathway from Tox21 library (AID 1224849; calls by dose curve; note: nearly all actives have a fitted effect of over 15% in size); conditions: ERR reporter cell line, ONE-Glo luciferase, 18 h
Summary of the method: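 Quantitative HTS in agonist format: NTP ERR cell line, compounds transferred in DMSO after 6 h plating, 18 h incubation at 37 C, ONE-Glo luminescence endpoint.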

[7] = qHTS RealTime-Glo MT Cell Viability Assay in HEK293 cells - 32 hour (AID 1224868); note: nearly all actives have a fitted effect of over 50% in size; note: potency is the fitted concentration of half-maximal effect
Summary of the method: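 Luminescence generated by NanoLuc from substrate produced by living HEK293 cells served as the viability signal. Each value reflects the reading at its stated time point during continuous 40 h compound exposure at 37 C.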

[8] = A CellTox Green Cytotoxicity Assay to monitor cytotoxicity in HEK293 cells - 0 hour (AID 1224869); note: nearly all actives have a fitted effect of over 50% in size
Summary of the method: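 Dead-cell fluorescence measured kinetically: asymmetric cyanine dye, HEK293, 600 cells/well, 5 h settle, 23 nL cpd/DMSO, 37 C, reads 0–40 h every 8 h.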

[9] = qHTS RealTime-Glo MT Cell Viability Assay in HepG2 cells - 40 hour (AID 1224870); note: nearly all actives have a fitted effect of over 50% in size
Summary of the method: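 Real-time viability: cells seeded at 600 per well together with NanoLuc and cell-permeant prosubstrate, compounds added after 5 h incubation. Luminescence tracked at 0, 8, 16, 24, 32 and 40 h of exposure.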

[10] = qHTS RealTime-Glo MT Cell Viability Assay in HepG2 cells - 24 hour (AID 1224867); note: nearly all actives have a fitted effect of over 50% in size
Summary of the method: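 Tox21 10K library screened in qHTS format on HepG2 cells carrying RealTime-Glo reagents. Compounds were added after a 5 h preincubation, and the luminescent signal from continuous culture was measured repeatedly during 40 h treatment.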
% is set by controls: 0 for no effect and ±100 for the full control effect.

CCOP(=S)(OCC)O/N=C(\C#N)c1ccccc1
inactive: Potency [1] | Potency [2] | outcome [3] | Potency [4] | Potency [5] | activity change, positive = activation ([6]; at 42.5 µM (top of the series)) 3.78% | activity change, positive = activation ([6]; at 92.4 µM (top of the series)) 4.34% | Potency [7] | Potency [8] | Potency [9]

CCCCC(CC)COC(=O)Cl (stereo not given)
inactive: Potency [1] | Potency [2] | outcome [3] | Potency [4] | Potency [5] | activity change, positive = activation ([6]; at 92.4 µM (top of the series)) 0.183% and -0.549% | Potency [10] | Potency [7] | Potency [8] | Potency [9]

COP(=S)(OC)Oc1ccc([N+](=O)[O-])cc1
inactive: Potency [1] | Potency [2] | outcome [3] | Potency [4] | Potency [10] | Potency [7] | Potency [8] | Potency [9]

CCOc1cc(C=O)ccc1O
inactive: Potency [1] | Potency [2] | outcome [3] | Potency [4] | Potency [10] | Potency [7] | Potency [8] | Potency [9]

CCC(CC)Nc1c([N+](=O)[O-])cc(C)c(C)c1[N+](=O)[O-]
inactive: Potency [1] | Potency [2] | outcome [3] | Potency [4] | Potency [5] | activity change, positive = activation ([6]; at 92.4 µM (top of the series)) -5.44% and 8% | Potency [10] | Potency [7] | Potency [8] | Potency [9]

Nc1cccnc1
inactive: Potency [1] | Potency [2] | outcome [3] | Potency [4] | Potency [10] | Potency [7] | Potency [8] | Potency [9]

Cc1cc(Cl)ccc1OCCCC(=O)O
inactive: Potency [1] | Potency [2] | outcome [3] | Potency [4] | Potency [10] | Potency [7] | Potency [8] | Potency [9]

COC(=O)c1sccc1S(=O)(=O)NC(=O)Nc1nc(C)nc(OC)n1
inactive: Potency [1] | Potency [2] | outcome [3] | Potency [4] | Potency [7] | Potency [8] | Potency [9]

Cc1cccc(N)c1N
inactive: Potency [1] | Potency [2] | outcome [3] | Potency [4] | Potency [5] | Potency [10] | Potency [8] | Potency [9]
5.31% (inactive) and 103% (active): activity change, positive = activation ([6]; at 92.4 µM (top of the series))

NNC(N)=S
active: Potency [5] 16 µM and 61.1 µM
inactive: Potency [1] | outcome [3] | Potency [4] | activity change, positive = activation ([6]; at 92.4 µM (top of the series)) -76.7% and -56.6% | Potency [10] | Potency [7] | Potency [8] | Potency [9]
105 µM (active) and inactive: Potency [2]

CCN(N=O)C(N)=O
inactive: Potency [1] | Potency [2] | outcome [3] | Potency [4] | Potency [10] | Potency [7] | Potency [8] | Potency [9]

CCOC(=O)C(C)OC(=O)c1cc(Oc2ccc(C(F)(F)F)cc2Cl)ccc1[N+](=O)[O-] (stereo not given)
inactive: Potency [1] | Potency [2] | outcome [3] | Potency [4] | activity change, positive = activation ([6]; at 92.4 µM (top of the series)) -45.1% and -19.8% | Potency [10] | Potency [8] | Potency [9]
active: Potency [5] 21.6 µM | Potency [7] 30.7 µM

O=Cc1ccco1
inactive: Potency [1] | Potency [2] | outcome [3] | Potency [4] | Potency [5] | activity change, positive = activation ([6]; at 92.4 µM (top of the series)) 0.408% and 7.35% | Potency [10] | Potency [7] | Potency [8] | Potency [9]

C[C@]12CCC(=O)C(O)=C1CC[C@@H]1[C@@H]2CC[C@]2(C)C(=O)CC[C@@H]12
inactive: Potency [1] | Potency [2] | outcome [3] | Potency [4] | activity change, positive = activation ([6]; at 42.5 µM (top of the series)) -8.87% | activity change, positive = activation ([6]; at 92.4 µM (top of the series)) -37.5% | Potency [7] | Potency [8] | Potency [9]
54.5 µM (active) and inactive: Potency [5]

CC(C)C(=O)OCC(C)(C)C(OC(=O)C(C)C)C(C)C (stereo not given)
inactive: Potency [1] | Potency [2] | outcome [3] | Potency [4] | Potency [5] | activity change, positive = activation ([6]; at 92.4 µM (top of the series)) 5% and 0.884% | Potency [7] | Potency [8] | Potency [9]

Nc1ccc(Cl)c(Cl)c1
inactive: Potency [1] | Potency [2] | outcome [3] | Potency [4] | activity change, positive = activation ([6]; at 92.4 µM (top of the series)) -24.9% and -36.3% | Potency [10] | Potency [7] | Potency [8] | Potency [9]
active: Potency [5] 21.7 µM

Cc1ccc(N)c(N)c1
inactive: Potency [1] | Potency [2] | outcome [3] | Potency [4] | Potency [10] | Potency [8] | Potency [9]

COc1ccc(C=O)cc1
inactive: Potency [1] | Potency [2] | outcome [3] | Potency [4] | Potency [7] | Potency [8] | Potency [9]

c1nc[nH]n1
inactive: Potency [1] | Potency [2] | Potency [4] | Potency [5] | activity change, positive = activation ([6]; at 92.4 µM (top of the series)) 1.27% and 6.15% | Potency [10] | Potency [7] | Potency [8] | Potency [9]

CCCCCCOC(=O)c1ccccc1C(=O)OCCCCCC
inactive: Potency [1] | Potency [2] | Potency [4] | Potency [10] | Potency [7] | Potency [8] | Potency [9]
